According to PubChem BioAssay AID1259309 (ICCB-Longwood Screening Facility, Harvard Medical School, 2017):
“And” between values parts separate entries of the source, which are not always exact repeats. Equal values may be shown once. Out of some 330,000 compounds screened, about 1,800 (0.55%) were called active. The list comes from a sample in which actives are over-represented; it also holds similar structures and randomly drawn compounds. A number with no mark means an inactive call. No stated cut-off is given here; in the data, active means growth inhibition above about 68%; inactive means the rest.

test: growth inhibition of ugtP-null S. aureus, primary screen, RN4220 ugtP deletion, OD600 (AID 1259309); conditions: 16 h, stronger effect = higher value;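 further: plate controls were untreated wells for no effect and antibiotic for full effect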

First: O=C(NC(=S)Nc1ccccc1N1CCCCC1)c1ccc(F)cc1
Second: COc1ccc(C(=O)NC(=S)Nc2ccccc2N2CCN(S(C)(=O)=O)CC2)cc1OC
The growth inhibition of the first is higher: 59.3% for the first, -0.518% for the second.

Going from `COc1ccc(C(=O)/C=C/c2cccnc2)c(OC)c1` to `COc1ccc(NC(=O)ON=Cc2ccc(Br)cc2)cc1`, the growth inhibition falls from 5.58% to 4.87%.

Going from `CCC(C)Sc1ccc(C2N[C@@](C)(C(=O)OC)C3C(=O)N(C)C(=O)C23)cc1` (stereo not given in full) to `CC1CN(C(C)CO)C(=O)Cc2cc(NC(=O)C3CC3)ccc2OC1CN(C)Cc1ccc(Oc2ccccc2)cc1` (stereo not given), the growth inhibition rises from 2.56% to 9.46%.

Compared with `Cc1c(CCOC(=O)c2cc([N+](=O)[O-])ccc2Cl)sc[n+]1CCCCS(=O)(=O)[O-]`, `Cc1c(CCO)sc[n+]1CC(=O)OC12CC3CC(CC(C3)C1)C2` is higher in growth inhibition: -10.2% for the first, 7.76% for the second.

Compared with `CCN(CC)Cc1c(C(=O)NN=Cc2ccncc2)nnn1-c1nonc1N`, `COc1ccc(C=NNC(=O)CN2CCCC2)cc1` is lower in growth inhibition: 4.89% for the first, 3.93% for the second.

Compared with `Nc1scc[n+]1Cc1cccc2cccnc12`, `c1ccc2c(CNn3cnnc3)cccc2c1` is higher in growth inhibition: 3.29% for the first, 4.79% for the second.

First: Cc1ccc(CON=CCc2snc(Sc3ncc(C(F)(F)F)cc3Cl)c2C#N)cc1
Second: Cc1nnc(SCc2cc(=O)[nH]c(N3CCN(Cc4ccccc4)CC3)n2)s1
The growth inhibition of the first is higher: 28% for the first, 0.849% for the second.

Compared with `CCCC12CN3CCN(CC(C3)C1=NNC(=O)Nc1ccccc1)C2`, `O=C(ON=Cc1ccc(N2CCCCC2)c([N+](=O)[O-])c1)c1c(F)cccc1F` is lower in growth inhibition: 1.17% for the first, -5.14% for the second.

First: Cc1nnc(SCC(=O)Nn2cnnc2)s1
Second: Cc1nnc(SCC(=O)NC2CCCC2)s1
The growth inhibition of the first is lower: -2.34% for the first, -2.03% for the second.

In the case of `COc1ccccc1C(=O)NC(=S)Nc1ccccc1N1CCCCC1`, the growth inhibition is reported as 93.3% (active).
With `COc1ccc(/C=C/C(=O)c2cc(Br)ccc(=O)c2O)cc1` the growth inhibition was 95.4% (active).
In the case of `Cc1c(CCOC(=O)CC23CC4CC(CC(C)(C4)C2)C3)sc[n+]1Cc1ccc([N+](=O)[O-])cc1`, the growth inhibition is reported as 101% (active) and 100% (active).
With `c1ccc2c(C[n+]3csc4ccccc43)cccc2c1` the growth inhibition was 95.1% (active).
With `Cc1cc(C)cc(C(=O)NC2C(=O)N3C(C(=O)O)=C(CSc4nnc(C)s4)CSC23)c1` (stereo not given) the growth inhibition was 100% (active).
For `Cc1nnc(SCC2=C(C(=O)O)N3C(=O)C(NC(=O)Cn4nc(C)c(Cl)c4C)C3SC2)s1` (stereo not given), the growth inhibition was 97.9% (active).
With `CC1(C)c2[nH]c3ccccc3c2CC2C(=O)N(Cc3ccccc3F)C(=O)N21` (stereo not given) the growth inhibition was 2.24% and -4.9%.
